# Test results published in the supplement of paper PMC3334620.
# The full ranking holds about 33,000 sequences; the median of “E-score (-0.5 to 0.5)” is about -0.036, and the highest 2% start at about 0.37. Only a selection was taken, and the highest values are over-represented in it overall.
# Molecular target: T1, Yer064c (UniProt P40041)
# T1 sequence: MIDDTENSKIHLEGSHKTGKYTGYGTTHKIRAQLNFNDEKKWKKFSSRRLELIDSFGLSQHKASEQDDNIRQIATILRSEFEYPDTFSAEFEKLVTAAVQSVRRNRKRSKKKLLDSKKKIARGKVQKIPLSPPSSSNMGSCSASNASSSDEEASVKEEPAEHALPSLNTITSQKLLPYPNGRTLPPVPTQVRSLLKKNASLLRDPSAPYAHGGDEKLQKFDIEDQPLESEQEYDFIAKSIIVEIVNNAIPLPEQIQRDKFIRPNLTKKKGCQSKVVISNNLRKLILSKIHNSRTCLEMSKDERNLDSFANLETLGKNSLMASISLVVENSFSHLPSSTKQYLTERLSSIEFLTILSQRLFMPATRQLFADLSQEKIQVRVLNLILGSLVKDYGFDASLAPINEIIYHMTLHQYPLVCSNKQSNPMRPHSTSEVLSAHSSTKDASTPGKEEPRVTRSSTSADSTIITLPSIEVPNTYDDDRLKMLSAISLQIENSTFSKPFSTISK
# Assay: PBM E-score (8-mer binding enrichment) (E-score (-0.5 to 0.5)); higher = stronger / more preferred TF binding
# Conditions: protein concentration: 200 nM; construct: GST-full length
# Outline: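 Using PURExpress in vitro transcription/translation, GST-tagged yeast transcription factors were made in full-length or DNA-binding-domain form. These were applied at about 100-200 nM to double-stranded universal all-10-mer Agilent arrays, and bound protein was detected with fluorescent anti-GST. Scans were normalised with masliner before the Universal PBM Analysis Suite assigned E-scores to ungapped eight-base words pooled with their reverse complements.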
row,Sequence,PBM E-score
1,CCCGCGAA,0.0838
2,ACCTGAAA,-0.0522
3,GATTTACC,0.00206
4,CGTCGAGA,0.0495
5,ACTAAGTC,0.376
6,AGTCGTGA,0.375
7,CATCATCA,0.161
8,CAGAACTG,0.139
9,AAAGTCAG,0.323
10,CTTGATTA,0.303
11,ACGATTGC,0.0745
12,CACTAGTA,-0.0969
13,TAAAGTAA,0.049
14,AATTGTAG,0.13
15,GGCGACGA,-0.226
16,GTTCAGAA,0.00278
17,ATGATTTC,0.403
18,CGATCATA,0.0235
19,AACTAGTC,0.355
20,AGGGGGTC,-0.406
21,ACAAGACA,-0.114
22,GTTTGCTA,0.0898
23,ACCGAGTC,0.377
24,GGGATTAA,0.166
25,AGAAGAAC,-0.146
26,CGGTCATC,-0.108

row,Sequence,PBM E-score
1,CATGACAA,-0.00212
2,GAGTCAGC,0.48
3,GATTCACA,0.375
4,AGCCATAG,0.199
5,CGTCAATC,0.17
6,AGTTAGCG,-0.0192
7,GAGTTCTA,0.0136
8,CGTGACTA,0.486
9,ACTCATCG,0.409
10,AGCCCCCT,-0.382
11,CTGGATTC,0.00174
12,AGATAGTC,0.403
13,CATTCACG,0.0972
14,CACTCAGC,-0.0645
15,CTTGGGAA,0.0531
16,AGCACTCA,0.119
17,CCGACAGC,-0.394
18,GGCACGGA,-0.127
19,CTGAATTA,0.0399
20,GTTATGGA,-0.119
21,CTTAGTCC,0.37
22,CAAACAGA,0.0255
23,CACTCGTA,-0.0316
24,AACAACAT,-0.0999
25,GGGAGACC,-0.259
26,CATCATAG,0.25

row,Sequence,PBM E-score
1,GGCGAATA,-0.0639
2,AAGACACA,0.0498
3,TCCCAAGA,0.0948
4,CTCGATGC,-0.0842
5,TGCCAGCA,-0.0413
6,CCGACTCG,0.296
7,AGTAGTCC,0.302
8,CCACTAAA,-0.0544
9,TATTTGCA,0.0422
10,CATCTCGG,0.181
11,GTGCACCA,-0.178
12,CTCGAGAC,0.163
13,ATTGACTG,0.275
14,ACATTCTA,0.0824
15,AAGTCCTA,0.186
16,CGAGTCGA,0.271
17,GGGTCAGA,0.00219
18,CAAGAGTG,-0.108
19,AACTCCAA,0.0471
20,TACGCATA,-0.0887
21,CGGGGCAG,-0.052
22,GTTAGTTA,0.165
23,ATACCCGA,-0.0409
24,AGACTACT,0.376
25,CGATTCTA,0.0229
26,AACTCACC,0.275

row,Sequence,PBM E-score
1,ATGCGAAG,-0.0967
2,CGGTCAAG,-0.055
3,AGTCTTAT,0.383
4,ACGATAAC,-0.0162
5,GAATAGCC,-0.0409
6,CCTGGCAC,-0.304
7,GCAATACC,-0.127
8,GAAAGTCC,-0.215
9,CGTCATTC,-0.0565
10,AATCACGT,0.382
11,GGGACTAC,0.228
12,AGTTTTGC,0.0632
13,CGAAGGAC,0.079
14,CGGACTCA,0.411
15,GAGATTCA,0.238
16,CAGTGAAA,0.0766
17,TGACTTAA,0.435
18,GACTACTA,0.417
19,CCTGTGCA,-0.146
20,GCGTCGCA,0.0193
21,AAGGGAGA,0.039
22,TAATCAGA,0.35
23,TCGAATCA,0.369
24,AACCGCAG,-0.0549
25,GGGTCACA,0.00589
26,GTTACTTA,0.163

row,Sequence,PBM E-score
1,CGGACTAA,0.342
2,AATCGTGC,0.137
3,GCTTGCCC,-0.427
4,AAATAGTC,0.382
5,CGCGGTAG,-0.0407
6,ATGGAGTG,-0.143
7,AAGCATGT,-0.0498
8,ACGATTAG,0.152
9,AGACTCTA,0.267
10,CTGACTTA,0.407
11,CAGTAACA,0.0175
12,CAGTCACG,0.413
13,GAGAGCGA,-0.0993
14,TACATTGA,0.0284
15,CGGACTAC,0.248
16,AGACTCCG,0.367
17,ATTGACCA,-0.0765
18,AGTTCCAC,-0.0556
19,GACTCCGC,0.406
20,CCTGCGCA,-0.352
21,AGTCGCCG,0.36
22,GAGCACAA,0.0121
23,AATAATCC,0.0648
24,CCCTCTGC,-0.226
25,ATTCGTCG,0.0523
26,ATTCATTA,0.21

row,Sequence,PBM E-score
1,CCTCTGCA,-0.264
2,CCATAGTC,0.396
3,ATTCATTC,0.122
4,ATGGGGAC,-0.14
5,CACAGTCC,0.132
6,AGTCAGAC,0.436
7,GTAGCCAA,-0.0169
8,CAGTAAAA,-0.0284
9,AAGCTTAA,0.0226
10,CTATAGTA,0.0624
11,CATGAATG,0.197
12,ACTCTTAT,0.241
13,AATGAGTG,0.249
14,AACCGTAC,-0.0826
15,AAATGCCC,-0.188
16,GAATCACA,0.439
17,GAGTCGTA,0.453
18,AGTCAGAT,0.427
19,AACTGACA,-0.287
20,ATCCGGAC,-0.228
21,CTCAGATA,0.268
22,AGTCATAG,0.482
23,CGTCATCA,-0.004
24,TCGTTCCA,-0.108
25,AATCAGGT,0.378
26,CATTCGAA,0.0908

row,Sequence,PBM E-score
1,CACTTTAC,0.0259
2,CCGGATTA,-0.0124
3,GACTATAC,0.413
4,GATTCTCA,0.221
5,AATCACCG,0.42
6,GTCATCGA,0.389
7,GTAGCATA,-0.262
8,CACGAGTC,0.39
9,AGTCAATA,0.383
10,AAACTAAT,0.243
11,CGGAATCC,-0.0704
12,CCAGTCAG,0.248
13,TGTTGAAA,0.0239
14,TCGAATAA,-0.00971
15,ACCCTAGA,-0.0589
16,AAATGATC,0.121
17,AGGAATCA,0.429
18,CTAGAGTC,0.366
19,ATTCATCG,0.205
20,CAAAGTCG,0.167
21,TAGGCGAA,-0.0147
22,AAATTTCC,-0.0423
23,ACGCACGG,-0.192
24,AGACCAAA,0.0161
25,AGTAGTAG,0.00559
26,CTTATCCC,-0.147

row,Sequence,PBM E-score
1,CACTCACA,0.0403
2,GTACTCAA,0.314
3,TTAGTCAA,0.464
4,CGGACTGA,0.178
5,AAGACTGG,0.1
6,CCATAAAG,-0.178
7,AATATGGA,-0.0374
8,CACTATCC,-0.196
9,TACTATGA,0.318
10,AGTGACTC,0.486
11,CTCGGAAC,-0.012
12,ACGTTATA,0.0989
13,GTACCGAC,-0.057
14,CCGCGGAC,-0.0248
15,ATTGAATG,0.167
16,AGGGGGGA,-0.362
17,GGTAATTA,0.0662
18,ACCTGGAG,0.0449
19,CTTCTGCC,-0.225
20,TAATTCAA,0.14
21,ATGTAATC,0.291
22,TGACTGCA,0.404
23,GGAGTACA,0.129
24,GACCCTGC,-0.262
25,ACGTAGTG,-0.132
26,GAATCATC,0.48

row,Sequence,PBM E-score
1,AATGAGTA,0.389
2,CCATAGTA,0.0975
3,CCGCCGCA,-0.299
4,GGTCAGAA,-0.00031
5,ACTAGTCA,0.456
6,CACCGTTA,0.0864
7,CGTGGACA,-0.323
8,GTCAGTTA,0.0503
9,AGCGAGTC,0.405
10,TGATTTAA,0.407
11,AAGAGTCG,0.423
12,AGGATTTC,-0.125
13,ACACGACC,-0.0158
14,ATGAGTCG,0.474
15,CACCCTGC,0.118
16,GTTGACGA,0.126
17,CGCCTCGC,-0.087
18,CTTAGGCC,-0.115
19,CAGGGGCC,-0.269
20,CATCGCAC,-0.211
21,AGGATCGG,-0.209
22,AATCATAG,0.433
